Test [1] concerns the target Lysosomal acid glucosylceramidase (Homo sapiens) (UniProt P04062). Description: Glucocerebrosidase-p2 (AID 348; in the data active = potency below about 10 µM; note: potency is the fitted concentration of half-maximal effect). As to conditions: purified GBA, blue fluorogenic substrate, 40 min. The method, boiled down: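 Compounds titrated from 0.6 nM upwards against 0.2 nM enzyme in pH 5.9 citric acid/KH2PO4, taurocholate, tween-20; blue fluorogenic substrate 80 uM, 40 min room temperature, stopped and read Ex 365/Em 440 for AC50.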

Test [2] is described as follows: AP1 Signaling Pathway (AID 357; active = well fitted curve in either direction with a large enough effect, not every such curve was filed as active;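 note: ME-180 reporter cells stimulated with EGF at its EC50 level; % is set by controls: 0 for no effect and ±100 for the full control effect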). As to conditions: ME-180 AP-1-bla reporter, EGF-induced, beta-lactamase ratio, 5 h; at 7.69 µM (top of the series) unless noted. The method, boiled down:
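In this screen, ME-180 cells in Opti-MEM with 0.5% dialyzed FBS received EC50 EGF and compound titrations for 5 h. AP-1 reporter beta-lactamase was detected via CCF4 ratio, giving AC50 for positive and negative modulators.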

The nature of test [3]: NFAT Signaling Pathway (AID 444; active = well fitted curve in either direction with a large enough effect, not every such curve was filed as active;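 note: carbachol stimulus at about its EC50 of 1 µM final; % is set by controls: 0 for no effect and ±100 for the full control effect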). As to conditions: Jurkat NFAT-bla M1, carbachol, beta-lactamase ratio, 5 h; at 7.69 µM (top of the series) unless noted. The essentials:
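Read-out: CCF4 FRET ratio (460 nm/530 nm) after 1 h RT dye loading, used for %activity and AC50 from titration series. Cells: Jurkat NFAT-β-lactamase/M1 line, treated with compound plus 1 uM carbachol for 5 h, 37 °C.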

Test [4] in a line: Stat Signaling Pathway (AID 446; active = well fitted curve in either direction with a large enough effect, not every such curve was filed as active;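 note: ME-180 cervical cancer cells given 40 pM IL-6 alongside compound; SIE-controlled beta-lactamase reporter measured as 460/530 nm FRET emission ratio; % is set by controls: 0 for no effect and ±100 for the full control effect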). As to conditions: ME-180 SIE beta-lactamase reporter, IL-6 stimulated, 5 h; at 7.69 µM (top of the series) unless noted. The essentials: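 IL-6/STAT signaling read in ME-180 cells via an SIE beta-lactamase reporter. Stimulus was 40 pM IL-6 (its AC50) for 5 hrs, so both activation and inhibition register.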
Test [5] has as its target Glucocorticoid receptor (Homo sapiens) (UniProt P04150). Description: GR-GFP Redistribution (AID 450;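 active = compounds whose dose series gives a full or clear partial fitted curve of increased nuclear translocation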; note: potency is the fitted concentration of half-maximal effect). As to conditions: U2OS GR-GFP nuclear translocation, laser cytometry, 2 h.
The target is the same in test [6]. Description: GR-EFC Redistribution (AID 451; calls by dose curve; note: potency is the fitted concentration of half-maximal effect). Conditions: CHO-K1 GR-EFC translocation, beta-gal luminescence, 2 h. The essentials:
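Translocation of GR-ED fusion to nuclear EA restores b-gal, read by luminescence after 1 h room-temperature detection. Engineered CHO-K1 biosensor cells, 1,000/well, exposed 2 h at 37 C to titrations up to 46 uM final.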

In test [7] the target is Mitogen-activated protein kinase 10 (Mus musculus) (UniProt Q61831). Description: JNK3 AlphaScreen Assay (AID 530; active = well fitted curve in either direction with a large enough effect, not every such curve was filed as active;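 note: kinase came from lysate of stimulated human HepG2 cells; signal reports phosphorylation of biotinylated GST-cJun 1-79 at Ser73 with 10 µM ATP; % is set by controls: 0 for no effect and ±100 for the full control effect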). As to conditions: JNK3 lysate, c-Jun phosphorylation; series mostly up to 57.1 µM. The method, boiled down: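 Compound titrations were preincubated 15 minutes at room temperature with substrate, antibody and pre-activated JNK3-containing HepG2 lysate. Reactions were started with 10 uM ATP and stopped with EDTA-containing bead buffer for AlphaScreen detection.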

The target of test [8] is 3',5'-cyclic-AMP phosphodiesterase 4B (Homo sapiens) (UniProt Q07343). Description: qHTS Assay for Inhibitors of PDE-IV (AID 607; active = well fitted activation curve with a large enough effect in the main read-out, with a control signal flat, not every such curve was filed as active; note: % of control where 0% means no effect). As to conditions: HEK293 ACTOne CNG channel cells, membrane potential fluorescence; series mostly up to 22.9 µM. The essentials: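 Live HEK293 cells with a modified cyclic nucleotide-gated (CNG) channel report intracellular cAMP via membrane-potential dye fluorescence (ex 535/em 590 nm). Endogenous PDE-IV was targeted. Compounds were tested at up to 22.9 uM final; RO 20-1724 100 uM served as control.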
Chain of 3',5'-cyclic-AMP phosphodiesterase 4B (Homo sapiens) (Q07343 whole entry, looked up): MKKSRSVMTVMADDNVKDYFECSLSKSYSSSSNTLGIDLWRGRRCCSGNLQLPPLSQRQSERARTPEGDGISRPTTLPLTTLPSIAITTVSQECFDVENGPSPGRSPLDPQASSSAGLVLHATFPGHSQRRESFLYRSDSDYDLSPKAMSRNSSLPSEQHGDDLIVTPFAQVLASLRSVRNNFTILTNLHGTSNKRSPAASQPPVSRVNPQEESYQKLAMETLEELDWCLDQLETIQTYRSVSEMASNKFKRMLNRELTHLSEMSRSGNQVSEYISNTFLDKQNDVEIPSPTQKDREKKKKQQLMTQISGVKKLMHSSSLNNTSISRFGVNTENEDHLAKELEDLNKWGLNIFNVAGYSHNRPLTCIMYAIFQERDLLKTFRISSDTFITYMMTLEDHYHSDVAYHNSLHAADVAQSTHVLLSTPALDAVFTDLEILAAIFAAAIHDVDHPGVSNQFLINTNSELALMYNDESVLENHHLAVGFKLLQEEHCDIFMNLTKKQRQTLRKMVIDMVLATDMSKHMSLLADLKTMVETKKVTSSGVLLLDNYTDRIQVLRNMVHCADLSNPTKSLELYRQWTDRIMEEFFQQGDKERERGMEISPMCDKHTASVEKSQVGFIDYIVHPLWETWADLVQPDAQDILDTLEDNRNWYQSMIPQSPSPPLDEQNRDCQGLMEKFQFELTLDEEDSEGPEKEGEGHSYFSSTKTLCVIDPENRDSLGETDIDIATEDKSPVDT

Test [9] is described as follows: qHTS Assay for Identification of Small Molecule Agonists for Hypoxia Response Element Signaling Pathway (AID 914; active = well fitted activation curve with a large enough effect in the signal ratio, with a control signal flat, not every such curve was filed as active; the % refers to the signal ratio; note: % of control where 0% means no effect). Conditions: ME-180 (cervical carcinoma) HRE-bla reporter, beta-lactamase ratio, CoCl2, 17 h; activation: stronger effect = higher value. The essentials: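 AC50 values come from titration-series %Activity, taken as the 460/530nm ratio of CCF4 fluorescence (excitation 405nm). CellSensor HRE-bla ME-180 cells were treated 17 hours at 37 C with compound plus an EC50 level of CoCl2.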

Test [10] is described as follows: qHTS Assay for Lipid Storage Modulators (AID 1519; calls by dose curve). As to conditions: Drosophila S3 cells, BODIPY lipid droplet/cell ratio, laser cytometry, cells loaded with oleic acid; for activity change, negative = inhibition: at 57.5 µM (top of the series). The essentials:
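Cells seeded at 5,000 per well were treated with compounds over a concentration series and loaded with oleic acid (400 uM, as added). Lipid droplet fluorescence (488 nm excitation, 500-530 nm channel) was read by laser-scanning cytometry and normalized to 20 uM Triacsin C.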

For test [11], the target named is Dual specificity protein kinase CLK4 (Homo sapiens) (UniProt Q9HAZ1). Description: qHTS Assay for Inhibitors of CDC-like Kinase 4 (Kinase-Glo Assay) (AID 1770). Note: nearly all actives have a fitted effect of over 65% in size. Note: potency is the fitted concentration of half-maximal effect. As to conditions: recombinant Clk4, Kinase-Glo ATP depletion luminescence; series mostly up to 66.7 µM. The method, boiled down:
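Substrate mix (RS peptide 100 uM, ATP 1 uM) dispensed, compound pinned in, then Clk4 added to 25 nM final. Incubated 4.5 h at RT; Kinase-Glo reagent added, luminescence read after 5 min.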

Test [12] has the same target. Description: qHTS Assay for Inhibitors of CDC-like Kinase 4 (ADP-Glo Assay) (AID 1771). Note: nearly all actives have a fitted effect of over 70% in size. Note: potency is the fitted concentration of half-maximal effect. As to conditions: recombinant CLK4, ADP-Glo luminescence; series mostly up to 80 µM. The method, boiled down: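 25 nM Clk4 with 100 uM RS repeat peptide and 1 uM ATP (final) in buffer with 2 mM MgCl2, 0.5 mM EGTA, 2.5 mM DTT, 0.01% Triton X-100; 1 h at room temperature; ADP-Glo luminescence for ADP formed.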

Test [13] has the same target. Description: qHTS Assay for Inhibitors of CDC-like Kinase 4 (ADP-FP Assay) (AID 1795). Note: nearly all actives have a fitted effect of over 60% in size. Note: potency is the fitted concentration of half-maximal effect. As to conditions: Transcreener ADP fluorescence polarization; series mostly up to 50 µM. The method, boiled down: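 Clk4 6.25 nM; RS peptide 100 uM; ATP 1 uM; 25 mM Tris pH 7.5, 10 mM MgCl2; 1 h reaction. ADP detected via antibody/orange tracer FP displacement; TG003 positive control.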

Test [14] can be described thus: Primary qHTS for small molecule stabilizers of the endoplasmic reticulum resident proteome: Secreted ER Calcium Modulated Protein (SERCaMP) assay (AID 1508630). Note: % is set by controls: 0 for no effect and ±100 for the full control effect. As to conditions: SH-SY5Y GLuc-SERCaMP (Gaussia luciferase released on ER calcium loss) secretion, thapsigargin, luminescence; series mostly up to 38.4 µM. The essentials: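 GLuc-SERCaMP-expressing SH-SY5Y cells, pretreated 16 h with compound, are challenged with thapsigargin to empty ER calcium stores; after 4 h, coelenterazine is added directly to the medium and luminescence is imaged.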

Test [15] deals with Ubiquitin carboxyl-terminal hydrolase 1 (Homo sapiens) (UniProt O94782). Description: Inhibitors of USP1/UAF1: Pilot qHTS (AID 504865).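 Note: rhodamine fluorescence freed from ubiquitin-rhodamine substrate followed over time; top concentration of the series differs between compounds; % is set by controls: 0 for no effect and ±100 for the full control effect; nearly all actives have a fitted effect of over 35% in size.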 Conditions: purified USP1/UAF1, Ub-rhodamine cleavage fluorescence; series mostly up to 54.9 µM. The method, boiled down:
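In 50mM HEPES pH 7.8 containing 0.5mM EDTA, 1mM TCEP, 0.1 mg/ml BSA and 0.01% Tween-20, 1nM USP1/UAF1 is exposed to compound for 15 min, then Ub-Rho (150nM final) is added and fluorescence is read over time.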

The target of test [16] is Cytochrome P450 1A2 (Homo sapiens) (UniProt P05177). Description: p450-cyp1a2 (AID 410; calls by dose curve; note: potency is the fitted concentration of half-maximal effect). Conditions: recombinant CYP1A2, luciferin-ME demethylation, luminescence; series mostly up to 57 µM. The essentials:
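20nM CYP1A2 with 100uM Luciferin-ME (at Km) in 100mM KPO4; compound preincubated 10 min, NADPH regeneration added, 60 min at room temperature. Luciferin quantified by luminescence after detection reagent; normalized to 57 uM furafylline.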

In test [17] the target is Cytochrome P450 3A4 (Homo sapiens) (UniProt P08684). Description: qHTS Assay for Inhibitors and Substrates of Cytochrome P450 3A4 (AID 884). Note: potency is the fitted concentration of half-maximal effect; nearly all actives have a fitted effect of over 50% in size. As to conditions: recombinant CYP3A4, Luciferin-PPXE luminescence; series mostly up to 57.1 µM. The essentials:
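20 nM human CYP3A4 with 25 uM Luciferin-PPXE (at KM) in 200 mM KPO4, preincubated 10 min with compound; NADPH regeneration started a 60 min RT reaction. Luciferin detected by luminescence, normalized to 57 uM ketoconazole as full inhibition.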

Test [18] has the same target. Description: qHTS Assay for Activators of Cytochrome P450 3A4 (AID 885). Note: nearly all actives have a fitted effect of over 65% in size. Conditions: recombinant CYP3A4, Luciferin-PPXE luminescence, 60 min; series mostly up to 57.1 µM. The method, boiled down:
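Quantitative HTS format: compounds preincubated with 20nM human CYP3A4 and Luciferin-PPXE substrate at KM, reaction started by NADPH regeneration, stopped after 60 min, luciferase luminescence read 20 min later.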

Test [19] has as its target Cytochrome P450 2C19 (Homo sapiens) (UniProt P33261). Description: qHTS Assay for Inhibitors and Substrates of Cytochrome P450 2C19 (AID 899). Note: potency is the fitted concentration of half-maximal effect; nearly all actives have a fitted effect of over 60% in size. Conditions: recombinant CYP2C19, luciferin-H EGE luminescence; series mostly up to 57.1 µM. The essentials: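 Reactions contain 5nM enzyme, 10uM Luciferin-H EGE (KM) and 50mM KPO4; compound preincubates 10 min at 37C, NADPH regeneration starts turnover for 60 min. Luminescence after detection reagent gives activity.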

The mark [20] stands for this setting: measured here: cell count channel max response.
[21] abbreviates: measured here: lipid channel max response.

Results filed as inconclusive are left out. Activity calls are given as the source filed them. Unless noted, calls come from the whole dose curve; as a rule, active = well fitted curve in the direction sought with a large enough effect; inconclusive = small, poorly fitted or top-dose-only effect, or another doubt; inactive = no such curve, though single readings can be large; an effect the other way counts as inactive or inconclusive. Bounds are passed on as bounds.

Chain of Glucocorticoid receptor (Homo sapiens) (P04150 whole entry, looked up): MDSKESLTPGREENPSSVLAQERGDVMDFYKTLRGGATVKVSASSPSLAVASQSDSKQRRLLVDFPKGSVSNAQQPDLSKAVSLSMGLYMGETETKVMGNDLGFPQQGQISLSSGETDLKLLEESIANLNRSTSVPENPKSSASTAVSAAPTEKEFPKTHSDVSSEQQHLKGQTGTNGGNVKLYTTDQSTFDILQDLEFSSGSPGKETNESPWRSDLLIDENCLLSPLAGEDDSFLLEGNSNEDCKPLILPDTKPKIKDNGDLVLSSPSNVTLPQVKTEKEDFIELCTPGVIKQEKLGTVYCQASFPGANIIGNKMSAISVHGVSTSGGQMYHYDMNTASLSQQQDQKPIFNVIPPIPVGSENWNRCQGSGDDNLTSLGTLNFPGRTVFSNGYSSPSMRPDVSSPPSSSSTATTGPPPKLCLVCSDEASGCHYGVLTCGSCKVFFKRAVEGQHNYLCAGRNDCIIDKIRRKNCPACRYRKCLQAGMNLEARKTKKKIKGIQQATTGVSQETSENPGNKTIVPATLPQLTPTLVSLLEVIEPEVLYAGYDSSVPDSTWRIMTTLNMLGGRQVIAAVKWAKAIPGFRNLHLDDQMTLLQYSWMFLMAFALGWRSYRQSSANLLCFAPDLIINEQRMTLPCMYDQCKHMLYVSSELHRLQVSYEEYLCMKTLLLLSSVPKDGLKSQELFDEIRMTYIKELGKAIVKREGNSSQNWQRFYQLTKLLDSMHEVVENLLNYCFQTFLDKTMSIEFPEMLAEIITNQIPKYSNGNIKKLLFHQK
Chain of Cytochrome P450 3A4 (Homo sapiens) (P08684 whole entry, looked up): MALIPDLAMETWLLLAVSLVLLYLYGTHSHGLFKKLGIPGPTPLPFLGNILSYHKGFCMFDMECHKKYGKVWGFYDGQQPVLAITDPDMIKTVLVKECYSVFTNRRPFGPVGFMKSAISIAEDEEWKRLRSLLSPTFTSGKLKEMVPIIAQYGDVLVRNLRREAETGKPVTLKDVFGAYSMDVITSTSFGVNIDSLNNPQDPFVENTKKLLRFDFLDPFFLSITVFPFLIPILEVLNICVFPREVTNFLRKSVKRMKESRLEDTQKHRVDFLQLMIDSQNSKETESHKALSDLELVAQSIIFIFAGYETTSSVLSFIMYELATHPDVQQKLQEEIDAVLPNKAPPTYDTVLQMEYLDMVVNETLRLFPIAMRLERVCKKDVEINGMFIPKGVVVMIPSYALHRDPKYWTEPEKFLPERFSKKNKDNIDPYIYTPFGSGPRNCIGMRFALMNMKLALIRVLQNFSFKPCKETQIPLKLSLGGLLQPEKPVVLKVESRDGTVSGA
Chain of Ubiquitin carboxyl-terminal hydrolase 1 (Homo sapiens) (O94782 whole entry, looked up): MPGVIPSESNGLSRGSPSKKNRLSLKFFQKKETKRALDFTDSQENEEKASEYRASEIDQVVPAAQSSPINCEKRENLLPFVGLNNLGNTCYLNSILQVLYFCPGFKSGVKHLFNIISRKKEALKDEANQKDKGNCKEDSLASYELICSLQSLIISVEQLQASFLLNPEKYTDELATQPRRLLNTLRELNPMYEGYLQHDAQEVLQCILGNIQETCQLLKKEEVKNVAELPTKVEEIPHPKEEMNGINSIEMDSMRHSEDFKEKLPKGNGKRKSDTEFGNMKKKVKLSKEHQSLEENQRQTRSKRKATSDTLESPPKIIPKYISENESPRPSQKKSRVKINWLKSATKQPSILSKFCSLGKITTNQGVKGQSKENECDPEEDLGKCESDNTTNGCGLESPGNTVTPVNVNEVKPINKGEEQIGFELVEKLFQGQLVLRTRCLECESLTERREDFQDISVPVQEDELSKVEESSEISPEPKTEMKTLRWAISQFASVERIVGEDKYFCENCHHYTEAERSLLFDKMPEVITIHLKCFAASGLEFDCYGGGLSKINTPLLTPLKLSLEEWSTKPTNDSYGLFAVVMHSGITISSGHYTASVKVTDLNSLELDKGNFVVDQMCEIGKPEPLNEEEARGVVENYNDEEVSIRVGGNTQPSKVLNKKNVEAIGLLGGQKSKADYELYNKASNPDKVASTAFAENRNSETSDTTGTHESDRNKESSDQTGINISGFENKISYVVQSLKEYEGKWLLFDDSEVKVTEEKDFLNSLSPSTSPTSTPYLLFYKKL
Chain of Lysosomal acid glucosylceramidase (Homo sapiens) (P04062 whole entry, looked up): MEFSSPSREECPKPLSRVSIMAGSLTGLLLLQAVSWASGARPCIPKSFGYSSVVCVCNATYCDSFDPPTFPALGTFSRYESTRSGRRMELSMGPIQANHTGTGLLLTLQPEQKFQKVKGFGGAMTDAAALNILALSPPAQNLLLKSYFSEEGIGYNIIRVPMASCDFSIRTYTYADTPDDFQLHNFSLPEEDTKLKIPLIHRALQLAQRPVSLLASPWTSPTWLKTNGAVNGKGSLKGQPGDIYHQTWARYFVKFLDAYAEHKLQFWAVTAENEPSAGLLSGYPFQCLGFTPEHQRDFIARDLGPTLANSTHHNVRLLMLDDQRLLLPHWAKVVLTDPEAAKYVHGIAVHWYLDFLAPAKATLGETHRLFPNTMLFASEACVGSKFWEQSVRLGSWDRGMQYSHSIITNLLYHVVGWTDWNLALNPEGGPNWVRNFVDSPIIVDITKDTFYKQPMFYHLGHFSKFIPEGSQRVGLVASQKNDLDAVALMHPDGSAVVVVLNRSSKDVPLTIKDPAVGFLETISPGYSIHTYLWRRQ
Chain of Dual specificity protein kinase CLK4 (Homo sapiens) (Q9HAZ1 whole entry, looked up): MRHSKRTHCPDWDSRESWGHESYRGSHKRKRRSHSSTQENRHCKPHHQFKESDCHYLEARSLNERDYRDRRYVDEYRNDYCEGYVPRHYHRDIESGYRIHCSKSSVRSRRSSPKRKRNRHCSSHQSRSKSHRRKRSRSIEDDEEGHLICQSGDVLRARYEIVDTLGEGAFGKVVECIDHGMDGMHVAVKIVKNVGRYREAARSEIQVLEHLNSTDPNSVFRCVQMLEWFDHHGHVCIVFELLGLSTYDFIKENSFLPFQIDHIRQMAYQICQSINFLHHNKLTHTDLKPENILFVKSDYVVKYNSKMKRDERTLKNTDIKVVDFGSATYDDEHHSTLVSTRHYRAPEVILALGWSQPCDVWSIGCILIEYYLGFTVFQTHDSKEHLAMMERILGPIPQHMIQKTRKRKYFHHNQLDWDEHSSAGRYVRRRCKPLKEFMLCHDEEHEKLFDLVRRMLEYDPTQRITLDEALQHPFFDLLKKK
Chain of Cytochrome P450 1A2 (Homo sapiens) (P05177 whole entry, looked up): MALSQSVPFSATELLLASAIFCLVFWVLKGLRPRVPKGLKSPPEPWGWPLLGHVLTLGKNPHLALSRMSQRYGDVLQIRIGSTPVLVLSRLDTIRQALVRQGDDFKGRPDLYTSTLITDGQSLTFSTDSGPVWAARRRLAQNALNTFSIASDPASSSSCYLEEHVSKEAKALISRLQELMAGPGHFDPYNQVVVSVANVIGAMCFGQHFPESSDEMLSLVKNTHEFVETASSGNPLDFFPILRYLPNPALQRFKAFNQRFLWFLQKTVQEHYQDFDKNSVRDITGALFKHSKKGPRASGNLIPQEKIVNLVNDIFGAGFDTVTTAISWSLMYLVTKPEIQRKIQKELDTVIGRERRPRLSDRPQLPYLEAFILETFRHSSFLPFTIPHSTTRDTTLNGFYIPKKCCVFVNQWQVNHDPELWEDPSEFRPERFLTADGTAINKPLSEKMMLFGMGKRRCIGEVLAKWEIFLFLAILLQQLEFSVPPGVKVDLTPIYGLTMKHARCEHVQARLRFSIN
Chain of Cytochrome P450 2C19 (Homo sapiens) (P33261 whole entry, looked up): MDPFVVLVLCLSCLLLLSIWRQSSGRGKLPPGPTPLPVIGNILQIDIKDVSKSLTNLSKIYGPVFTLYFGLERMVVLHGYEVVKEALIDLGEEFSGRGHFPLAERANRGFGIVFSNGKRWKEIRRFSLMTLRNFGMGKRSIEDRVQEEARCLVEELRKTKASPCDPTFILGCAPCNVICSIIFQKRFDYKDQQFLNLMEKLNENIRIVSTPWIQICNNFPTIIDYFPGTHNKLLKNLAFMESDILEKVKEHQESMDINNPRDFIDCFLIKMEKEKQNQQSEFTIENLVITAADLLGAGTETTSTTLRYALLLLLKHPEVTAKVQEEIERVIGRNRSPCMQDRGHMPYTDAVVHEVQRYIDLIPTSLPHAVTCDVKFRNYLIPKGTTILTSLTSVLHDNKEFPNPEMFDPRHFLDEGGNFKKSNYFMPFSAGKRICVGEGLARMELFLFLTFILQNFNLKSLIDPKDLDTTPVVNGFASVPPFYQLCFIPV

In the case of `O=c1c(-c2cc(F)cc(F)c2)nc2cnc(Nc3ccccc3)nc2n1C[C@H]1CCCO1`, the values for the Potency in test [1], in [5] and in test [6] were > 11.4 µM (inactive), > 9.22 µM (inactive) and > 46 µM (inactive), respectively. Further, the activity change, negative = inhibition in test [2] is -3.83% (inactive); in [3] it was -13.7% (inactive); in test [10], -10.6% (inactive). Besides, the activity, negative = inhibition in [4] is 1.12% (inactive). The compound was classed as inactive in test [7]. Also, the Potency entry in test [8], in test [11], in test [12], in [13] and in test [14] was “inactive” in each case. Besides, the activation in test [9] is -17% (inactive). Moreover, the max response in [10] (setting [20]) is 17.2%; in test [10] (setting [21]) it was 2.07%.

Consider `O=c1c(-c2ccccc2)nc2cnc(Nc3ccccc3)nc2n1Cc1cccs1`, for which the values for the Potency in test [1], in [5] and in test [6] were > 11.4 µM (inactive), > 9.22 µM (inactive) and > 46 µM (inactive), respectively. The activity change, negative = inhibition in [2] is -15.4% (inactive); in test [10] it was -3.34% (inactive). Besides, the result in test [7] was inactive. Moreover, the max response in [10] (setting [20]) stood at 8.31%; in test [10] (setting [21]) it was 4.81%. The Potency result in test [11], in test [12], in test [13], in [15] and in [14] was “inactive” each time.

Regarding `Cc1noc(C)c1-c1cc(N2CCNCC2)ncn1`, the Potency was > 11.4 µM (inactive) in test [1], > 46 µM (inactive) in [5] and > 46 µM (inactive) in [6]. Further, the activity change, negative = inhibition is -3.92% (inactive) in test [2], 7.79% (inactive) in test [3] and 5.16% (inactive) in test [10]. Further, in [4], the activity, negative = inhibition is 5.3% (inactive). Further, the outcome in test [7] was inactive. Moreover, the Potency entry in test [8], in test [11], in [12], in test [13], in test [15] and in test [14] was “inactive” throughout. The max response came out at 1.52% in test [10] (setting [20]) and 8.99% in test [10] (setting [21]).

As to `c1csc(CNc2ncnc3ccc(-c4ccoc4)cc23)c1`, the Potency is 3.16 µM (active) in [16]; > 46 µM (inactive) in test [5]; > 46 µM (inactive) in [6]; 7.94 µM (active) in [17]; 6.31 µM (active) in test [19]; 0.251 µM (active) in test [11]. The Potency is 0.355 µM (active) in [12] and 0.0501 µM (active) in [13]. The activity change, negative = inhibition in test [3] was 1.06% (inactive); in [10] it was -0.111% (inactive). Moreover, the activity, negative = inhibition in [4] is -21% (inactive). Further, in test [7], the result was inactive. Besides, the Potency result in test [8], in test [18], in [15] and in [14] was “inactive” in each case. Further, the max response in test [10] (setting [20]) was found to be 15.9%; in test [10] (setting [21]), 14.7%.

As for `COCCNc1ncnc2ccc(-c3cccc(NS(C)(=O)=O)c3)cc12`, the activity change, negative = inhibition in [2] is -19.3% (inactive); in [10], 1.59% (inactive). Further, the Potency is 0.794 µM (active) in test [16]; > 46 µM (inactive) in [5]; > 46 µM (inactive) in [6]; 12.6 µM (active) in [11]; 8.91 µM (active) in test [12]; 11.2 µM (active) in test [13]. Also, the activity, negative = inhibition in test [4] is -4.92% (inactive). Further, the compound was classed as inactive in test [7]. The Potency entry in test [18], in test [15] and in [14] was “inactive” each time. For the same compound, the max response is -7.37% in [10] (setting [20]) and -7.54% in test [10] (setting [21]).

Values taken from PubChem BioAssay (NCATS).
